CD11b adhes enh = increases human CD11b/CD18 adhesion to fibrinogen | K562 CD11b/CD18 adhesion to fibrinogen, ATPlite luminescence | activation, % at 10 µM | 93,000 compounds, 0.07% hits;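 active means 10 µM primary screen giving 50% or more activity, confirmed by 40% or more on retest at that dose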
CYP2C19 inhib = human CYP2C19 inhibition. P33261. CYP2C19 Supersomes, luciferin-H EGE luminescence, 30 min. inhibition, % at 5 µM. 96,000 compounds, 21% hits. AID 778;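 active means CYP2C19 inhibition above a set limit at 5 µM in the primary screen, cut at about 50% in these data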;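 further: plate controls were negative control wells for no effect and 2.5 mM tranylcypromine positive control for full effect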
Target sequence (P33261 whole entry, looked up): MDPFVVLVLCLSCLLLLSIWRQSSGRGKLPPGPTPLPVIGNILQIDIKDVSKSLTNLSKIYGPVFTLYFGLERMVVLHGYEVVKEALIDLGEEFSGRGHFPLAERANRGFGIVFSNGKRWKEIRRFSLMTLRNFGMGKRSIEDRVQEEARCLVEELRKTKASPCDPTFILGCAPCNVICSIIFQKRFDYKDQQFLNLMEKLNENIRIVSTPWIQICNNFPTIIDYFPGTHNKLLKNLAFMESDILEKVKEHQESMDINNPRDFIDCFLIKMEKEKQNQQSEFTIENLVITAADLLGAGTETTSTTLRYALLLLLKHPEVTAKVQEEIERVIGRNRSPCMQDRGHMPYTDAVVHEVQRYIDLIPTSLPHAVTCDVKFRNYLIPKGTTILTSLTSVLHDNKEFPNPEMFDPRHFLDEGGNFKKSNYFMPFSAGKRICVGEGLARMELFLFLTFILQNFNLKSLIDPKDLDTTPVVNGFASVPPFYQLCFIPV
CYP2C9 inh = human CYP2C9 inhibition | P11712 | 96,000 compounds, 20% hits | inhibition, % at 5 µM | AID 777 | CYP2C9 Supersomes, luciferin-H conversion, luminescence;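 active means blocking of liver enzyme CYP2C9 beyond about 50% at 5 µM, limit read from the data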
Mac1 fbg inh = inhibitors of human CD11b/CD18 binding to fibrinogen; K562 CD11b/CD18 adhesion to fibrinogen, ATPlite luminescence; Mn2+ added to activate the integrin; inhibition, % at 10 µM; 93,000 compounds, 0.54% hits; AID 1497;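 active means primary inhibition of 50% or more at 10 µM, then 40% or more on retest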
CYP2C19 activ = increases human CYP2C19 enzyme activity | P33261 | recombinant CYP2C19, luciferin-H EGE luminescence; stronger effect = higher value; 0 = fully inhibited enzyme, 1 = untreated enzyme | activation factor at 5 µM | 96,000 tested, under 10 active;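 active means activation factor of at least 2 at 5 µM in the primary screen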;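 further: 0 = wells with 2.5 mM tranylcypromine and 1 = vehicle-only wells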
CYP2C9 activ = CYP2C9 (human) activation; P11712; recombinant CYP2C9, luciferin-H conversion, luminescence; stronger effect = higher value; factor 1 = untreated enzyme, 0 = blocked; activation factor at 5 µM; 96,000 compounds, 1.4% hits;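 active means activation factor of 2 or more for CYP2C9 at a 5 µM dose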;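 further: 0 = sulfaphenazole-blocked wells and 1 = vehicle-only wells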
The depositor's hits bear a star; . = not tested or not shown. In the library only some 28% were active in any assay of this set; here they are far more common.

SMILES	CD11b adhes enh	CYP2C19 inhib	CYP2C9 inh	Mac1 fbg inh	CYP2C19 activ	CYP2C9 activ
CO/N=C/c1ccc(N2CCN(C(=O)c3ccc(C)cc3)CC2)c([N+](=O)[O-])c1	.	39	37	.	0.6	0.6
COc1ccccc1CNC(=O)c1nn(-c2ccc(C)cc2)c(=O)c2c1c1ccccc1n2C	53	21	65*	-2	0.8	0.3
Cc1cccc2cc(C#N)c(NCCNC(=S)NCCCN3CCOCC3)nc12	-1	6	71*	-32	0.9	0.3
COc1cccc(C2CC(=O)NC(SC)=C2C#N)c1 (stereo not drawn)	1	64*	62*	-2	0.4	0.4
O=C(CCCCn1c(=O)c2ccccc2n(Cc2ccc(F)cc2Cl)c1=O)NCc1ccco1	2	88*	84*	-1	0.1	0.2
CCCCNC(=O)CSc1nnc(-c2c[nH]c3ccccc23)n1CC1CCCO1 (stereo not drawn)	6	53*	44	1	0.5	0.6
O=C(CSc1nnc2ccccn12)Nc1cccc(S(=O)(=O)N2CCOCC2)c1	1	.	.	-1	.	.
CC1CCCCC1NC(=O)CSc1nnc(-c2ccccc2)n1N (stereo not drawn)	2	88*	56*	32	0.1	0.4
COc1cc2c(cc1NC(=O)CC1SC(N3CCCC3)=NC1=O)oc1ccccc12 (stereo not drawn)	-2	9	4	-5	0.9	1
Cn1c(=O)c2c(nc(OCc3ccc4c(c3)OCO4)n2Cc2ccccc2Cl)n(C)c1=O	0	56*	10	-4	0.4	0.9
Cn1cccc1CC(=O)N/N=C\c1c2ccccc2cc2ccccc12	9	52*	30	-4	0.5	0.7
C/C(=N\NC(=O)c1ccccc1O)c1ccc(Br)s1	-6	.	.	34	.	.
O=C(Nc1cc(Cl)cc(Cl)c1)C(NCC1CCCO1)c1ccccc1 (stereo not drawn)	4	.	.	-13	.	.
COc1ccc(OC)c(-n2c(SC)nnc2-c2c[nH]c3ccccc23)c1	1	78*	68*	-9	0.2	0.3
O=C(c1ccc(CS(=O)(=O)c2ccc(Br)cc2)o1)N1CCCC1	1	26	31	3	0.7	0.7
Cc1cc2c3c(c1)C1(C(=O)N3C(C)(C)CC2C)C(C#N)=C(N)Oc2cc(O)ccc21 (stereo not drawn)	8	79*	90*	-3	0.2	0.1
CC1CCN(S(=O)(=O)c2ccc(NC(=O)CSc3nnnn3C)cc2)CC1	0	-2	-1	-6	1	1
CCC(OC(=O)c1cc2sccc2n1C)C(=O)NCc1ccco1 (stereo not drawn)	0	54*	72*	-12	0.5	0.3
O=C(COc1ccc(Cl)cc1Cl)N1CCCN(C(=O)COc2ccc(Cl)cc2Cl)CC1	0	37	-48	-39	0.6	1.5
O=C1c2ccccc2C(=O)N1CN(C(=O)COc1ccccc1)c1ccccc1	-2	58*	30	-14	0.4	0.7
COc1ccc(-c2nc(N)nc(C)c2Oc2ccccc2Br)c(O)c1	3	85*	94*	20	0.1	0.1
COCCOc1cc(Nc2nnc(C(F)(F)F)s2)c(Cl)cc1Cl	3	66*	92*	-6	0.3	0.1
O=C(COc1ccc(Cl)cc1)Nc1ccc(Cl)cn1	-4	68*	20	-1	0.3	0.8
N#Cc1c(Nc2ccccc2)sc(C(=O)c2ccccc2)c1N	-2	14	-2	-48	0.9	1
O=C(O)C1CC=CCC1C(=O)Nc1ccc(S(=O)(=O)N2CCCc3ccccc32)cc1 (stereo not drawn)	0	-8	63*	25	1.1	0.4
SMILES	CD11b adhes enh	CYP2C19 inhib	CYP2C9 inh	Mac1 fbg inh	CYP2C19 activ	CYP2C9 activ
CC1CC(C)CN(CCCNC(=O)Cc2c(C(=O)O)[nH]c3ccccc23)C1 (stereo not drawn)	-2	-16	-12	8	1.2	1.1
CC(c1ccco1)N(Cc1ccco1)C(=O)Nc1ccccc1 (stereo not drawn)	-3	27	16	-1	0.7	0.8
Cc1cc(NC(=O)CSc2nnc3c(C)cc4cc(C)c(C)cc4n23)no1	-3	40	22	0	0.6	0.8
CC(=O)C1=C(C)Nc2cc(C(F)(F)F)ccc2S1	-3	60*	36	3	0.4	0.6
CC1(c2ccc(Cl)cc2)NC(=O)N(CC(=O)NC(=O)NCc2ccco2)C1=O (stereo not drawn)	0	66*	67*	-11	0.3	0.3
CCCCC(=O)Nc1cccc(NC(=O)C(C)C)c1	-2	6	20	-6	0.9	0.8
Cc1ccccc1Cn1nnc(C(=O)Nc2cccc(C)c2C)c1N	4	54*	-35	-2	0.5	1.4
O=C(Oc1ccccc1)c1ccc(-n2cnnn2)cc1	2	69*	22	-3	0.3	0.8
CC1=C(C(=O)Nc2ccccc2C)C(c2ccc(C)o2)N2C(=O)CSC2=N1 (stereo not drawn)	4	10	6	-7	0.9	0.9
CCOC(CNC(=O)CCc1c(C)nc2ncnn2c1C)OCC	2	-9	-18	7	1.1	1.2
Cc1ccc(N(C(=O)C2CCCC2)C2C=CS(=O)(=O)C2)cc1C (stereo not drawn)	7	10	5	-48	0.9	0.9
NC(=O)c1cc(Cl)cn(-c2ccccc2)c1=O	-4	-25	-26	-7	1.3	1.3
O=C(CCN1C(=O)S/C(=C\c2ccccc2)C1=O)Nc1ccc(S(=O)(=O)Nc2nccs2)cc1	.	29	65*	.	0.7	0.4
Cc1ccc(S(=O)(=O)Cn2nnnc2C(c2ccc(F)cc2)N2CCC(C(N)=O)CC2)cc1 (stereo not drawn)	-3	-2	8	0	1	0.9
CCOc1cc(CNCCSc2nnnn2C)cc(Br)c1OCc1ccccc1F	.	84*	37	.	0.2	0.6
CN(c1cccc(NC(=O)CN2C(=O)c3ccccc3S2(=O)=O)c1)S(C)(=O)=O	-1	-20	15	-14	1.2	0.9
CCc1nc(NCCN2CCOCC2)c2oc3ccccc3c2n1	-2	57*	37	-14	0.4	0.6
Cc1nn(Cc2ccc(C(=O)Nc3nc4c(C)cccc4s3)o2)c(C)c1Br	.	23	31	.	0.8	0.7
CCOC(=O)c1c(C)[nH]c(C(=O)N/N=C/c2cccc(OC)c2)c1C	2	.	.	-17	.	.
CCOC(=O)c1nnn(-c2nonc2N)c1CNc1ccccc1	-4	7	53*	1	0.9	0.5
O=C(Nc1ccccc1C(F)(F)F)C1CC(=O)N(c2ccccc2F)C1 (stereo not drawn)	.	16	13	.	0.8	0.9
COc1ccccc1/C=N/n1c(C)nnc1-n1nc(C)cc1C	-5	2	-6	-15	1	1.1
O=S(=O)(NCC1OCCc2ccccc21)c1ccc(S(=O)(=O)N2CCOCC2)cc1 (stereo not drawn)	-6	11	1	-1	0.9	1
CCN1CCN(c2ncnc3c2oc2nc(C(C)C)c4c(c23)CCC4)CC1	0	10	12	-3	0.9	0.9
CC(O)c1cc2c(cc1NC(=O)c1cnn3c1NC(c1ccco1)CC3C(F)(F)F)OCO2 (stereo not drawn)	-3	3	14	-19	1	0.9
Cc1cc(C)n2ncc(C(=O)NCCc3ccccc3)c2n1	-1	15	1	2	0.9	1
O=C(CSc1ncnc2nc[nH]c12)N1CCOCC1	-2	-12	-12	-4	1.1	1.1

Screens (PubChem BioAssay)
